Among the targets are RELARELA (p65 homodimer) (Homo sapiens, UniProt Q04206 1-307); p50p50 homodimer (Homo sapiens, UniProt P19838 7-356); RELB subunit;p50 subunit (Homo sapiens;Homo sapiens, UniProt Q01201;P19838 120-401;7-356).
What all share (assay): protein binding microarray; high values mean tight binding
Conditions in all cases: dsDNA, one strand shown

For another test, the target named is T1, p52p52 homodimer (Homo sapiens, UniProt Q00653 4-332).
T1 sequence: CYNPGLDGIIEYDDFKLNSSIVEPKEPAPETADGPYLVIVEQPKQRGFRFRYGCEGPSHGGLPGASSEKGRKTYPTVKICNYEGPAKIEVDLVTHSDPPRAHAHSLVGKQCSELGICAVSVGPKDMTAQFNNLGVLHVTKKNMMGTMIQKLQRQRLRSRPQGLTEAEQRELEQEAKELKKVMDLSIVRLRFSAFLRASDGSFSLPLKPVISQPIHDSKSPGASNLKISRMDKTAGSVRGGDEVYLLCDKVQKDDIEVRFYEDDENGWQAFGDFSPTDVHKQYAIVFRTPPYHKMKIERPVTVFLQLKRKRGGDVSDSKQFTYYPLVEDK

Test [1] has as its target RELA (p65) subunit of heterodimer;p50 subunit (Homo sapiens;Homo sapiens, UniProt Q04206;P19838 1-307;7-356).
For test [2], the target named is RELA (p65) subunit of heterodimer;p52 subunit (Homo sapiens;Homo sapiens, UniProt Q04206;Q00653 1-307;4-332).
The target of a further test is T2, RELB subunit;p52 subunit (Homo sapiens;Homo sapiens, UniProt Q01201;Q00653 120-401;4-332).
T2 sequence 1: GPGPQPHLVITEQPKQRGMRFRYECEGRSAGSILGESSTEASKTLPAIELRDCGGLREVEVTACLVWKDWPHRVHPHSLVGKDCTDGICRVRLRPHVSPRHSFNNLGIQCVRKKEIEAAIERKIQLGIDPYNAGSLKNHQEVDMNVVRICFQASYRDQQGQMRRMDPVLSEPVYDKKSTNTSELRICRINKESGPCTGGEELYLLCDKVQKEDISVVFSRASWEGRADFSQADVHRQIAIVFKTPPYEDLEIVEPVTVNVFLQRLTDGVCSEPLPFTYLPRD
T2 sequence 2: T1 sequence

Test [3] concerns the target C-Rel subunit;p50 subunit (Homo sapiens;Homo sapiens, UniProt Q04864;P19838 1-285;7-356).
Test [4] concerns the target T3, C-Rel subunit;p52 subunit (Homo sapiens;Homo sapiens, UniProt Q04864;Q00653 1-285;4-332).
T3 sequence 1: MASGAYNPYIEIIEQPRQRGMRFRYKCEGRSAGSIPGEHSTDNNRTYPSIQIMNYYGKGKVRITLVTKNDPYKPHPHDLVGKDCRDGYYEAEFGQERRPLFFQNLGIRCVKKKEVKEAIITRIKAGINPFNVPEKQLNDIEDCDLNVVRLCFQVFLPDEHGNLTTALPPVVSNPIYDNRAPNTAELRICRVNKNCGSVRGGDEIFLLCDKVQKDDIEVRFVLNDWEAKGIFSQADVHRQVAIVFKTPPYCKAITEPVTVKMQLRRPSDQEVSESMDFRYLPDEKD
T3 sequence 2: T1 sequence

Chain of p50p50 homodimer (P19838 7-356): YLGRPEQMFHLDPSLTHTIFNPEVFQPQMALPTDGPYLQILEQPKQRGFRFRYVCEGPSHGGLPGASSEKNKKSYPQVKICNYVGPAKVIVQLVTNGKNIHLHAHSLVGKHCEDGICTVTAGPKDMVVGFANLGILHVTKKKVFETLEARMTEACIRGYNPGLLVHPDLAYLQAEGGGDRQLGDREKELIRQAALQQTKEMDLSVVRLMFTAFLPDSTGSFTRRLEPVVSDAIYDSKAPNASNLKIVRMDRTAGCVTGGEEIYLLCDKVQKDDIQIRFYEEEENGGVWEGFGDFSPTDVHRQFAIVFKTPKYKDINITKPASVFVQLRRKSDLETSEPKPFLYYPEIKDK
Chain of RELA (p65) subunit of heterodimer;p50 subunit (Q04206 1-307, chain 1 of 2): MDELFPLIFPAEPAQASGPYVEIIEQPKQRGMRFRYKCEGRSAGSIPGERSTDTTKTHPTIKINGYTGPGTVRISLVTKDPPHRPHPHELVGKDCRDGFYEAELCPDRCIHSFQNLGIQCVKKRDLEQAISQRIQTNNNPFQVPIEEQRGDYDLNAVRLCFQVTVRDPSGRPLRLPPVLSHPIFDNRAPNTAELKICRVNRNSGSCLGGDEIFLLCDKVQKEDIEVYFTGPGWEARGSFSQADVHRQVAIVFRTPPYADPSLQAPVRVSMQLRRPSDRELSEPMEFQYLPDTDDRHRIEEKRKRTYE
Chain of RELA (p65) subunit of heterodimer;p50 subunit (P19838 7-356, chain 2 of 2): as the sequence (P19838 7-356) above
Chain of RELARELA (p65 homodimer) (Q04206 1-307): as the sequence (Q04206 1-307, chain 1 of 2) above

For the sequence CGAGAAATCCC, the binding signal with RELARELA (p65 homodimer) worked out at 1.4 z-score; in the test with p50p50 homodimer it was 0.819 z-score; with p52p52 homodimer it was 0.839 z-score; in [1] it was 0.872 z-score; in test [2], 0.718 z-score; in the test with RELB subunit;p50 subunit, 0.773 z-score. Further, the binding signal was 0.543 z-score with RELB subunit;p52 subunit, 0.883 z-score in [3] and 0.451 z-score in test [4].

Consider AAAGGTCCCCT, for which the binding signal in the test with RELARELA (p65 homodimer) was -0.0302 z-score; with p50p50 homodimer, 1.09 z-score; with p52p52 homodimer, 0.848 z-score; in [1], 0.65 z-score; in [2], 0.742 z-score; with RELB subunit;p50 subunit, 1.05 z-score. For the same sequence, the figures for the binding signal (in the test with RELB subunit;p52 subunit; in [3]; in test [4]) were 0.989 z-score, 0.669 z-score and 0.512 z-score, respectively.

As to AGAGTCATCCT, the binding signal with RELARELA (p65 homodimer) is -0.641 z-score; with p50p50 homodimer, -2.61 z-score; with p52p52 homodimer, -0.647 z-score; in test [1] it was -1.23 z-score; in test [2], -0.868 z-score; in the test with RELB subunit;p50 subunit, -1.06 z-score. For the same sequence, the binding signal with RELB subunit;p52 subunit was -0.873 z-score; in test [3], -1.63 z-score; in test [4], -1.09 z-score.

As to CGAGTTATCCT, the binding signal with RELARELA (p65 homodimer) is -0.476 z-score; in the test with p50p50 homodimer, -1.24 z-score; with p52p52 homodimer, -0.637 z-score; in test [1], -1.02 z-score; in test [2], -0.873 z-score; with RELB subunit;p50 subunit, -1.13 z-score. Also, the binding signal was -0.889 z-score in the test with RELB subunit;p52 subunit, -1.27 z-score in test [3] and -0.871 z-score in test [4].

Turning to AGAGATCCCCC, the binding signal with RELARELA (p65 homodimer) was -0.101 z-score; with p50p50 homodimer, 1.31 z-score; with p52p52 homodimer, 1.28 z-score; in test [1] it was 2.02 z-score; in test [2], 1.56 z-score; with RELB subunit;p50 subunit it was 1.82 z-score. Further, the binding signal was 1.98 z-score with RELB subunit;p52 subunit, 1.37 z-score in test [3] and 1.47 z-score in [4].

In the case of AAGTTATCCCC, the binding signal with RELARELA (p65 homodimer) turned out to be 0.516 z-score; with p50p50 homodimer it was 1.08 z-score; with p52p52 homodimer, 0.864 z-score; in [1], 0.995 z-score; in test [2], 0.69 z-score; with RELB subunit;p50 subunit it was 1.26 z-score. Further, the results for the binding signal (with RELB subunit;p52 subunit; in test [3]; in test [4]) were 1.11 z-score, 1.16 z-score and 0.506 z-score, respectively.

On to AAGATTCTCCT, for which the binding signal was -0.184 z-score with RELARELA (p65 homodimer); -1.03 z-score with p50p50 homodimer; -0.669 z-score in the test with p52p52 homodimer; -0.803 z-score in test [1]; -0.991 z-score in test [2]; -0.921 z-score with RELB subunit;p50 subunit. Besides, the binding signal in the test with RELB subunit;p52 subunit is -0.819 z-score; in [3] it was -1.1 z-score; in test [4], -0.941 z-score.

As for CAAATGCCCCT, the binding signal with RELARELA (p65 homodimer) came out at 0.347 z-score; with p50p50 homodimer it was 1.15 z-score; in the test with p52p52 homodimer it was 1.14 z-score; in test [1], 1.2 z-score; in test [2], 1.19 z-score; with RELB subunit;p50 subunit, 1.21 z-score. The binding signal stood at 1.47 z-score in the test with RELB subunit;p52 subunit, 0.882 z-score in test [3] and 1.38 z-score in [4].

As for CGGGTGCCCCC, the binding signal is -0.0899 z-score in the test with RELARELA (p65 homodimer); 0.777 z-score with p50p50 homodimer; 0.373 z-score with p52p52 homodimer; 0.794 z-score in test [1]; 0.707 z-score in test [2]; 0.779 z-score in the test with RELB subunit;p50 subunit. The binding signal with RELB subunit;p52 subunit is 1.05 z-score; in [3], 0.974 z-score; in [4] it was 0.84 z-score.

Regarding AAGGGCCCCCT, the binding signal in the test with RELARELA (p65 homodimer) is -0.998 z-score; with p50p50 homodimer it was 0.884 z-score; in the test with p52p52 homodimer, 0.332 z-score; in [1], 0.446 z-score; in [2] it was 0.569 z-score; with RELB subunit;p50 subunit, 0.703 z-score. For the same sequence, the binding signal with RELB subunit;p52 subunit was 1.14 z-score; in test [3], 0.138 z-score; in test [4], 0.261 z-score.

On to AGATTACCCCC, for which the binding signal with RELARELA (p65 homodimer) came to 0.372 z-score; with p50p50 homodimer, 1.19 z-score; with p52p52 homodimer, 0.936 z-score; in test [1], 1.24 z-score; in test [2] it was 1.2 z-score; with RELB subunit;p50 subunit, 1.18 z-score. Moreover, the binding signal came to 1.63 z-score with RELB subunit;p52 subunit, 1.21 z-score in [3] and 1.12 z-score in test [4].

Consider CGATTGACCCC, for which the binding signal with RELARELA (p65 homodimer) was -0.827 z-score; with p50p50 homodimer, -0.753 z-score; with p52p52 homodimer, -0.367 z-score; in [1] it was -0.579 z-score; in [2], -0.288 z-score; in the test with RELB subunit;p50 subunit it was -0.398 z-score. For the same sequence, the binding signal was -0.411 z-score in the test with RELB subunit;p52 subunit, -0.541 z-score in test [3] and -0.184 z-score in test [4].

GGGTATATCCC: the binding signal came to 1.19 z-score with RELARELA (p65 homodimer); 0.245 z-score with p50p50 homodimer; 2.43 z-score with p52p52 homodimer; 0.931 z-score in test [1]; 1.62 z-score in test [2]; 0.847 z-score with RELB subunit;p50 subunit. The binding signal with RELB subunit;p52 subunit was 0.92 z-score; in test [3] it was 0.341 z-score; in [4] it was 1.12 z-score.

Consider GAATGGCCCCT, for which the binding signal in the test with RELARELA (p65 homodimer) is -0.247 z-score; with p50p50 homodimer it was 0.432 z-score; with p52p52 homodimer, 0 z-score; in [1] it was 0.128 z-score; in [2], 0.262 z-score; in the test with RELB subunit;p50 subunit, 0.27 z-score. Further, the binding signal in the test with RELB subunit;p52 subunit is 0.242 z-score; in [3], -0.321 z-score; in test [4], -0.168 z-score.

For the sequence GAAAAGTCCCT, the binding signal with RELARELA (p65 homodimer) was 1.43 z-score; with p50p50 homodimer, 1.36 z-score; with p52p52 homodimer it was 2.5 z-score; in [1], 2.07 z-score; in test [2], 1.79 z-score; with RELB subunit;p50 subunit it was 2.67 z-score. For the same sequence, the binding signal with RELB subunit;p52 subunit was determined as 2.22 z-score; in test [3] it was 1.59 z-score; in test [4], 2.16 z-score.
